Measurements as given in PubChem BioAssay AID623870 (Broad Institute, 2012).
Hit rate of the full screen: of about 390,000 compounds, about 2,600 (0.67%) were called active. The full list was thinned out, with actives kept by preference. Unmarked numbers belong to inactive results.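 How the source made its calls: active means mean inhibition of replicates at least 50% and at least half of replicates each reaching 50%; inconclusive means half or more replicates reach 50% but mean below 50%; inactive means the rest.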

Biological target: Transforming acidic coiled-coil-containing protein 3 (Homo sapiens) (UniProt Q9Y6A5)
Assay: inhibitors of ARNT PAS-B binding to TACC3 – biochemical, AlphaScreen, single concentration, primary screen (AID 623870);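 further: 0% = complete ARNT plus TACC3 wells and 100% = ARNT alone without TACC3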
Conditions: AlphaScreen His-ARNT PAS-B/GST-TACC3 binding, luminescence; at 9.99 µM; hits give high values; TACC3 fragment carries E629A point mutation

Going from `CC[C@@H](C)[C@H](NC(=O)CCc1c(C)c2cc3c4c(oc3c(C)c2oc1=O)CCCC4)C(=O)O` to `Cc1oc2c(C)c3oc(=O)c(CC(=O)N[C@@H](CC(C)C)C(=O)N[C@@H](Cc4ccccc4)C(=O)O)c(C)c3cc2c1C`, the inhibition rises from -0.229% to 2.61%.

Going from `Cc1coc2c1c(C)cc1oc(=O)c(CC(=O)NCC(=O)N[C@H](C(=O)O)C(C)C)c(C)c12` to `COc1cccc(-c2coc3cc4oc(=O)c(CC(=O)O)c(C)c4cc23)c1`, the inhibition rises from 2.88% to 17.2%.

Going from `C[C@H](CO)N1C[C@H](C)[C@H](CN(C)Cc2ccncc2)Oc2ncc(C#CCC3CCCCC3)cc2C1=O` to `C[C@@H](O)C#Cc1cnc2c(c1)C(=O)N([C@@H](C)CO)C[C@H](C)[C@H](CN(C)Cc1cncnc1)O2`, the inhibition rises from -1.21% to -0.882%.

First: Cc1noc(C)c1NC(=O)Nc1ccc2c(c1)CC(=O)N([C@@H](C)CO)C[C@@H](C)[C@@H](CN(C)Cc1ccc(Cl)c(Cl)c1)O2
Second: C[C@@H]1CCCCO[C@H](CN(C)Cc2ccc(Cl)c(Cl)c2)[C@H](C)CN([C@@H](C)CO)C(=O)c2cc(NC(=O)C3CCCCC3)ccc2O1
The inhibition of the first is higher: -1.62% for the first, -6.84% for the second.

First: CO[C@@H]1CN(C)C(=O)c2cc(NS(=O)(=O)c3cn(C)cn3)ccc2OC[C@@H](C)NC[C@H]1C
Second: COCC(=O)Nc1ccc2c(c1)OC[C@@H](C)N(C(=O)c1cnccn1)C[C@H](C)[C@H](OC)CN(C)C2=O
The inhibition of the first is higher: 1.1% for the first, -8.24% for the second.

First: CN(C)C(=O)C[C@@H]1CC[C@H](NC(=O)NC2CCCCC2)[C@@H](CO)O1
Second: CCNC(=O)C[C@@H]1CC[C@H](NC(=O)NC2CCCCC2)[C@H](CO)O1
The inhibition of the first is lower: -17% for the first, 14.7% for the second.

Compared with `CN(C)C(=O)C[C@@H]1CC[C@H]2[C@@H](COC[C@H](O)CN2C(=O)c2ccncc2)O1`, `CCCNC(=O)C[C@H]1CC[C@H]2[C@@H](COC[C@@H](O)CN2C(=O)Nc2ccc(Cl)c(Cl)c2)O1` is higher in inhibition: -9.54% for the first, -0.599% for the second.

Going from `C[C@@H]1CN([C@H](C)CO)S(=O)(=O)c2ccc(-c3ccncc3)cc2O[C@@H]1CN(C)C(=O)CN(C)C` to `CC(=O)N(C)C[C@H]1Oc2cc(-c3ccc(C)cc3)ccc2S(=O)(=O)N([C@@H](C)CO)C[C@@H]1C`, the inhibition falls from 12% to -9.76%.

Going from `C[C@H]1CN([C@@H](C)CO)C(=O)c2cc(NC(=O)NC3CCCCC3)ccc2O[C@@H]1CN(C)C(=O)Nc1cccc2ccccc12` to `C[C@H]1CN([C@@H](C)CO)C(=O)c2cc(NC(=O)Cn3cnnn3)ccc2O[C@@H]1CN(C)C(=O)Nc1ccccc1`, the inhibition falls from 0.153% to -0.158%.

First: C#CCOCCOCCOCCNc1nc(N2CCN(C(=O)CCCCCCCCCCNC(=O)[C@H]([C@@H](C)CC)n3cc(CCCCN=C(N)N)nn3)CC2)nc(N2CCN(C(=O)CCCCCCCCCCNC(=O)[C@H](CO)n3cc(CCCSC)nn3)CC2)n1
Second: CCC(C)[C@@H](C(=O)N1CCNCC1)n1cc(CCCCN)nn1 (stereo not given in full)
The inhibition of the first is higher: 9.17% for the first, 7.8% for the second.

Compared with `CC[C@H](C)[C@@H](C(=O)N1CCNCC1)n1cc([C@@H](N)Cc2ccc(O)cc2)nn1`, `CC(OC(=O)CN1C(=O)COc2ccccc21)C(=O)NCc1ccc(F)cc1` (stereo not given) is lower in inhibition: -3.75% for the first, -23.2% for the second.

Going from `C[C@H]1CN([C@@H](C)CO)C(=O)c2cc(NC(=O)CCN3CCOCC3)ccc2O[C@@H]1CN(C)C(=O)Nc1ccc(C(F)(F)F)cc1` to `COc1ccc(S(=O)(=O)N(C)C[C@H]2OCCCC[C@H](C)Oc3ccc(NC(=O)CCC(F)(F)F)cc3C(=O)N([C@@H](C)CO)C[C@@H]2C)cc1`, the inhibition falls from 26.6% to 1.97%.

Going from `Cc1noc(C)c1S(=O)(=O)N(C)C[C@H]1OCCCC[C@@H](C)Oc2ccc(NC(=O)c3ccccc3)cc2C(=O)N([C@@H](C)CO)C[C@H]1C` to `COc1ccc(S(=O)(=O)Nc2cccc3c2O[C@@H](CN(C)S(=O)(=O)c2ccccc2)[C@@H](C)CN([C@@H](C)CO)C3=O)cc1`, the inhibition rises from -4.16% to 1.77%.

First: O=C1c2ccccc2-c2ncnc3c(N4CCOCC4)cc(N4CCOCC4)c1c23
Second: O=C(CN1C(=O)COc2ccc(Cl)cc21)Nc1ccc(N2CCOCC2)cc1
The inhibition of the first is higher: 11.8% for the first, 2.76% for the second.

Compared with `COc1ccc(S(=O)(=O)N2CCOCC2)c(C)c1C`, `COc1cccc(S(=O)(=O)N[C@H]2CC[C@H](CCN)O[C@H]2CO)c1` is higher in inhibition: -0.167% for the first, 0.015% for the second.

First: C[C@@H]1CN([C@@H](C)CO)C(=O)c2cccc(NS(=O)(=O)c3cn(C)cn3)c2O[C@H]1CN(C)Cc1ccc(Cl)c(Cl)c1
Second: CC(C)CC#Cc1cnc2c(c1)C(=O)N([C@H](C)CO)C[C@H](C)[C@H](CN(C)C(=O)Nc1ccccc1F)O2
The inhibition of the first is higher: 4.82% for the first, -1.64% for the second.

Going from `O=C(NC1CCCC1)[C@H]1[C@H](CO)[C@H]2Cn3c(ccc(-c4ccccc4)c3=O)[C@H]2N1CCc1ccccc1` to `COC(=O)[C@@H]1[C@@H](CO)[C@@H]2Cn3c(ccc(C4=CCCC4)c3=O)[C@@H]2N1Cc1cncnc1`, the inhibition falls from 5.95% to -4.04%.

Going from `COCC(=O)N1CC[C@@H]2[C@@H](CO)Nc3ccc(-c4ccc(C(=O)N(C)C)cc4)cc3[C@@H]21` to `O=C(Cc1ccncc1)NCC[C@H]1CC[C@@H](NC(=O)Nc2ccc(Cl)cc2)[C@@H](CO)O1`, the inhibition rises from -12.5% to 13.7%.

Going from `COc1cc(Cl)cc(C2NC(=O)NC(C)=C2C(=O)NCc2ccccc2)c1O` (stereo not given) to `COc1cc(C2C(C(=O)Nc3ccccc3OC)=C(C)Nc3ncnn32)ccc1O` (stereo not given), the inhibition rises from -0.141% to 7.59%.

Compared with `COc1cc(C(=O)NCc2ccc(-n3cccc3)cc2)cc(OC)c1OC`, `Cc1cc(C(=O)OCC(=O)NCc2ccco2)c(C)n1-c1ccccc1` is lower in inhibition: -1.7% for the first, -8.94% for the second.

First: C[C@@H]1CN([C@@H](C)CO)S(=O)(=O)c2ccc(C3=CCCC3)cc2O[C@H]1CN(C)C(=O)CC1CC1
Second: C/C=C/c1ccc2c(c1)O[C@@H](CN(C)C(=O)Cc1ccccn1)[C@@H](C)CN([C@H](C)CO)S2(=O)=O
The inhibition of the first is higher: 3.76% for the first, -2.68% for the second.

Compared with `CCC(CC)c1nnc(NC(=O)C2=COCCO2)s1`, `O=C(Nc1nnc(C2=COCCO2)o1)c1ccc([N+](=O)[O-])s1` is higher in inhibition: -6.14% for the first, 32.6% for the second.

First: C[C@H]1CN([C@@H](C)CO)C(=O)c2cc(NC(=O)Nc3ccc4c(c3)OCO4)ccc2O[C@@H]1CN(C)Cc1ccc(Oc2ccccc2)cc1
Second: CO[C@@H]1CN(C)C(=O)c2ccc(NC(=O)Nc3ccccc3)cc2OC[C@H](C)N(C(=O)CC2CC2)C[C@@H]1C
The inhibition of the first is higher: 28.7% for the first, -5.39% for the second.

First: CC1=C(C(=O)OC2CCCCC2)C(c2cccnc2)n2ncnc2N1 (stereo not given)
Second: CC(C)CC#Cc1ccc2c(c1)O[C@H](CN(C)C(=O)c1cccnc1)[C@@H](C)CN([C@H](C)CO)S2(=O)=O
The inhibition of the first is higher: -3.41% for the first, -3.52% for the second.

Compared with `CN1CCN(C(=O)C[C@H]2CC[C@H]3[C@H](COc4ccc(NC(=O)C5CC5)cc4C(=O)N3C)O2)CC1`, `Cc1ccc(S(=O)(=O)N2C[C@@H](O)COC[C@@H]3O[C@@H](CC(=O)N[C@H]4CCN(Cc5ccccc5)C4)CC[C@H]32)cc1` is lower in inhibition: -1.07% for the first, -6.23% for the second.

Compared with `CCC(=O)N(C)C[C@H]1Oc2ncc(C#CC(C)C)cc2C(=O)N([C@@H](C)CO)C[C@H]1C`, `CCOC(=O)c1nn(-c2cccc(C)c2)cc1C(=O)c1ccccc1` is higher in inhibition: -8.34% for the first, 25.6% for the second.

Compared with `CCc1cccc(NC(=O)COC(=O)c2cc(=O)c3ccccc3o2)c1`, `O=C(COC(=O)CSc1nnc(-c2ccc(Cl)cc2)o1)Nc1cc(Cl)cc(Cl)c1` is higher in inhibition: -1.51% for the first, 2.05% for the second.

Going from `COCCNC(=O)C(OC(=O)c1cccs1)c1ccc(F)cc1` (stereo not given) to `COCCCNC(=O)Cn1cc(C(=O)C2CC2)c2ccccc21`, the inhibition rises from -9.93% to 1.82%.

In the case of `Cc1c(CC(=O)NCC(=O)NCC(=O)O)c(=O)oc2cc3oc4c(c3cc12)CCCC4`, the inhibition is reported as 50.6% (active).
With `Cc1c(CC(=O)NCCCCCC(=O)O)c(=O)oc2cc3occ(-c4ccccc4)c3cc12` the inhibition was 54.3% (active).
For `C#CCOCCOCCOCCNc1nc(N2CCN(C(=O)C([C@@H](C)O)n3cc([C@@H](N)CCCCN)nn3)CC2)nc(N2CCN(C(=O)[C@H](CCCCN)n3cc(CN)nn3)CC2)n1` (stereo not given in full), the inhibition was 21.2% (active).
With `C#CCOCCOCCOCCNc1nc(N2CCN(C(=O)[C@H](CCCCN)n3cc([C@@H](N)C(C)CC)nn3)CC2)nc(N2CCN(C(=O)[C@H](Cc3ccc(O)cc3)n3cc([C@@H](N)C(C)CC)nn3)CC2)n1` (stereo not given in full) the inhibition was 45.7% (active).
With `COC1=C(N2CCOCC2)C(=O)c2ccccc2C1=O` the inhibition was 60.4% (active).
`COc1cc(C(=S)NCc2ccccc2)cc(Br)c1O` was tested, and the inhibition was 49.6% (active).
`c1ccc(-c2cn3c(n2)CCc2ccc4cccnc4c2-3)cc1` was tested, and the inhibition was 64.1% (active).
For `COc1cc(-c2nnc(NC(=O)C3=COCCO3)o2)cc(OC)c1OC`, the inhibition was 45.2% (active).
In the case of `O=C(CN1C(=O)COc2ccccc21)Nc1ccc(F)cc1`, the inhibition is reported as 55.9% (active).
In the case of `COC(=O)C1=C(C)Nc2ncnn2C1c1cccnc1` (stereo not given), the inhibition is reported as 18.7% (active).
In the case of `Oc1ccc(N=Nc2nccs2)c(O)c1`, the inhibition is reported as 80.9% (active).
`CCOC(=O)C1=C(O)/C(=C/c2cc(C)n(-c3ccccc3)c2C)N=C1C` was tested, and the inhibition was 27.3% (active).
For `CC(=O)Nc1cccc(C(=O)OCC(=O)Nc2nnc(-c3ccccc3)o2)c1`, the inhibition was 55.1% (active).
With `COCCNC(=O)Cn1cc(C(=O)c2cccs2)c2ccccc21` the inhibition was -1.09% (active).
